Structures can show the parent of a compound that is named as a salt.

The experiment concerns LEGO organoid PTCC (PTEN-/-; TP53-/-; CDKN2A-/-; CDKN2B-/-). In words: bioluminescence (viable cell) signal fold change after vs before treatment, normalised to DMSO (ratio); higher = more tumour cell growth / less inhibition. To be noted: 10 µM; treatment time 6 days. How it is done: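 Luc2-labelled iPSC-derived glioblastoma-like organoids (LEGOs, genotypes PT = PTEN-/-;TP53-/-, PTCC = plus CDKN2A/B-/-, PTN = plus NF1-/-) were treated with 10 uM drug for 6 days (applied every other day) at 37 C. Bioluminescence imaging was done before treatment and 2 days after the last dose. BLI signals were normalised to the DMSO control on the same day and then to the pre-treatment signal (N=3).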
`COc1cc2ncnc(Nc3ccc(F)c(Cl)c3)c2cc1OCCCN1CCOCC1` [Gefitinib]: the bioluminescence was 1.22.
The value for `OCCN1CCN(CCCN2c3ccccc3Sc3ccc(Cl)cc32)CC1` [Perphenazine] was 0.615; that for `COCCOC(=O)C1=C(C)NC(C)=C(C(=O)OC(C)C)C1c1cccc([N+](=O)[O-])c1` (configuration not stated) [Nimodipine] was 1.61; that for `CO/N=C(\C(=O)N[C@@H]1C(=O)N2C(C(=O)[O-])=C(CSc3nc(=O)c([O-])nn3C)CS[C@H]12)c1csc(N)n1.CO/N=C(\C(=O)N[C@@H]1C(=O)N2C(C(=O)[O-])=C(CSc3nc(=O)c([O-])nn3C)CS[C@H]12)c1csc(N)n1.O.O.O.O.O.O.O.[Na+].[Na+].[Na+].[Na+]` [Ceftriaxone sodium] was 1.62.
The result for `NC(=O)OCC(COC(N)=O)c1ccccc1` [Felbamate] reads 3.87; that for `O.O.O.O.[Li][O]C(=O)CC(O)(CC(=O)[O][Li])C(=O)[O][Li]` [Lithium citrate tetrahydrate], 0.787; that for `CS(=O)(=O)O.Cc1ccc(NC(=O)c2ccc(CN3CCN(C)CC3)cc2)cc1Nc1nccc(-c2cccnc2)n1` [Imatinib Mesylate], 1.35.
In the case of `NC(=O)N[C@@H](CCC(=O)O)C(=O)O` [Carglumic Acid], the bioluminescence amounted to 0.631.
The value for `CS(=O)(=O)c1ccc(C2=C(c3ccccc3)C(=O)OC2)cc1` [Rofecoxib] was 0.638.
With `NC[C@H]1CC[C@H](C(=O)O)CC1` [Amstat], the bioluminescence stood at 0.622.
The value for `CCc1cc(/C(C)=N/OCc2ccc(C3CCCCC3)c(C(F)(F)F)c2)ccc1CN1CC(C(=O)O)C1` [Siponimod] was 2.91; that for `O=c1[nH]c(=O)n(C2CCCO2)cc1F` (configuration not stated) [Tegafur] was 1.14; that for `COc1cc(Nc2ncc(F)c(Nc3ccc4c(n3)N(COP(=O)(O)O)C(=O)C(C)(C)O4)n2)cc(OC)c1OC` [Fostamatinib] was 0.182.
The value for `COC(=O)/C=C/C(=O)OC` [Dimethyl fumarate] was 0.94; that for `CN1CCN2c3ncccc3Cc3ccccc3C2C1` (configuration not stated) [Mirtazapine] was 1.47; that for `O=C1NC(=O)C(c2ccccc2)(c2ccccc2)N1` [Phenytoin] was 0.982.
As to `CC(C)Cc1ccc(C(C)C(=O)O)cc1` (configuration not stated) [Ibuprofen], the bioluminescence was determined as 0.624.
Take `Cl.Nc1c2c(nc3ccccc13)CCCC2.O` [Tacrine hydrochloride hydrate]: the bioluminescence worked out at 0.819.
As for `Nc1ncn([C@H]2C[C@H](O)[C@@H](CO)O2)c(=O)n1` [Decitabine], the bioluminescence came out at 1.67.
The value for `C/C(O)=C(\C#N)C(=O)Nc1ccc(C(F)(F)F)cc1` [Teriflunomide] was 0.469.
`CC(=O)NCCCS(=O)(=O)[O-].CC(=O)NCCCS(=O)(=O)[O-].[Ca+2]` [Acamprosate calcium]: the bioluminescence is 0.374.
The value for `CN(Cc1cnc2nc(N)nc(N)c2n1)c1ccc(C(=O)N[C@@H](CCC(=O)O)C(=O)O)cc1` [Methotrexate] was 1.34.
The result for `CC(=O)Nc1nnc(S(N)(=O)=O)s1` [Acetazolamide] reads 1.7; that for `C[C@@H]1COCCN1c1cc(C2([S@](C)(=N)=O)CC2)nc(-c2ccnc3[nH]ccc23)n1` [Ceralasertib], 1.4.
The value for `CC(C(=O)O)c1cccc(C(=O)c2ccccc2)c1` (configuration not stated) [Ketoprofen] was 1.2; that for `Cn1c(=O)c2[nH]cnc2n(C)c1=O` [Theophylline] was 1.2.
On to `CCc1c2c(nc3ccc(OC(=O)N4CCC(N5CCCCC5)CC4)cc13)-c1cc3c(c(=O)n1C2)COC(=O)[C@]3(O)CC` [Irinotecan], for which the bioluminescence amounted to 2.25.
With `CC(=O)OCC(=O)[C@@]1(O)[C@H](C)C[C@H]2[C@@H]3CCC4=CC(=O)C=C[C@]4(C)[C@@]3(F)[C@@H](O)C[C@@]21C` [Dexamethason acetate], the bioluminescence worked out at 0.467.
The result for `CCOC(=O)OC(C)OC(=O)[C@@H]1N2C(=O)[C@@H](NC(=O)[C@H](N)c3ccccc3)[C@H]2SC1(C)C.Cl` (some centres not stated) [Bacampicillin hydrochloride] reads 1.35.
Take `Cl.O=C1c2cccc3c2[C@H](CCC3)CN1[C@@H]1CN2CCC1CC2` [Palonosetron hydrochloride]: the bioluminescence amounted to 0.952.
The result for `CN(C)CCOC(C)(c1ccccc1)c1ccccn1.O=C(O)CCC(=O)O` (configuration not stated) [Doxylamine succinate] reads 1.17; that for `CCN1CCN(C(=O)N[C@@H](C(=O)N[C@@H]2C(=O)N3[C@@H]2SC(C)(C)[C@@H]3C(=O)[O-])c2ccccc2)C(=O)C1=O.[Na+]` [Piperacillin sodium salt], 1.11.

The record behind these values is the supplement of paper PMC10811239.
